Measured values as given in paper PMC7862700, “An all-to-all approach to the identification of sequence-specific readers for epigenetic DNA modifications on cytosine”.

Columns and labels:
Test in all cases: DAPPL (digital affinity profiling via proximity ligation, sequencing); 10 mM Tris-HCl pH 7.5, 50 mM NaCl, 1 mM DTT, 4% glycerol, room temperature, 30 min; GST-TFs on glutathione beads, 16-mer random dsDNA library, 0.1% formaldehyde crosslink after washing; high values mean tight binding
Conditions in all cases: protein: recombinant; tags: N-terminal GST; dsDNA, one strand shown
[1] = biological target: T1, FLI1 (Homo sapiens, UniProt Q01543 1-452)
T1 sequence: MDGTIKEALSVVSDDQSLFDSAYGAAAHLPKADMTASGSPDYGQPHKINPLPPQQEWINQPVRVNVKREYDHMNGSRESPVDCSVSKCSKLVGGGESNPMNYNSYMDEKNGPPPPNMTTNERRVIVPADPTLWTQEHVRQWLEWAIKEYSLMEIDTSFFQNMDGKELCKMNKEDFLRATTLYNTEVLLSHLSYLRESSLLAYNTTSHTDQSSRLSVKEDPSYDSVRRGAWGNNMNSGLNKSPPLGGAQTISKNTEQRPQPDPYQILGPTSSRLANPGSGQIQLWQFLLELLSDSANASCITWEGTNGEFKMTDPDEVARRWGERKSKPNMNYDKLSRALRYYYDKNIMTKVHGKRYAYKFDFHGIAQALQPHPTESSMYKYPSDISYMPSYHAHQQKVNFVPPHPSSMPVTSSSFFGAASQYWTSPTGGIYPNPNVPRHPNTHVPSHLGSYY
Outline: (§1)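 Binding signal is each hexamer's read frequency for a factor divided by its frequency in the tag-only sample. The factors were GST-fused human transcription factors from yeast, captured on glutathione beads, DNA-barcoded and pooled with that sample. Pools were incubated with 200 nmole of a random double-stranded 16-mer DNA library in Tris/NaCl/DTT/glycerol buffer at room temperature for 30 min, then washed, crosslinked with 0.1% formaldehyde, proximity-ligated with BsaI/T4 ligase (1 h, 37 °C), PCR-amplified and sequenced on an Illumina NextSeq500.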

[2] = biological target: T2, ELK1 (Homo sapiens, UniProt P19419 1-428)
T2 sequence: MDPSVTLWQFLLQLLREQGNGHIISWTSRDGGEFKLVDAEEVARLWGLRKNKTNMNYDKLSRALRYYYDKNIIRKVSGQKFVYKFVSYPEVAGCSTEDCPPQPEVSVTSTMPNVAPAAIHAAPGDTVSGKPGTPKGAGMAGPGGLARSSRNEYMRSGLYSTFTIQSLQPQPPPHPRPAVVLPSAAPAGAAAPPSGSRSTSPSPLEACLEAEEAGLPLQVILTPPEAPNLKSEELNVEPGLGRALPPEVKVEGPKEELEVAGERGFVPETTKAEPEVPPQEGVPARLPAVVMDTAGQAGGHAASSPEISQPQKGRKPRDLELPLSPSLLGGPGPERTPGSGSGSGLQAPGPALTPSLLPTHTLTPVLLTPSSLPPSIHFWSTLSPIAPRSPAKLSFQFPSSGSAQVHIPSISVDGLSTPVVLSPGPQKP
Outline: as §1

[3] = biological target: T3, GABPA (Homo sapiens, UniProt Q06546 1-454)
T3 sequence: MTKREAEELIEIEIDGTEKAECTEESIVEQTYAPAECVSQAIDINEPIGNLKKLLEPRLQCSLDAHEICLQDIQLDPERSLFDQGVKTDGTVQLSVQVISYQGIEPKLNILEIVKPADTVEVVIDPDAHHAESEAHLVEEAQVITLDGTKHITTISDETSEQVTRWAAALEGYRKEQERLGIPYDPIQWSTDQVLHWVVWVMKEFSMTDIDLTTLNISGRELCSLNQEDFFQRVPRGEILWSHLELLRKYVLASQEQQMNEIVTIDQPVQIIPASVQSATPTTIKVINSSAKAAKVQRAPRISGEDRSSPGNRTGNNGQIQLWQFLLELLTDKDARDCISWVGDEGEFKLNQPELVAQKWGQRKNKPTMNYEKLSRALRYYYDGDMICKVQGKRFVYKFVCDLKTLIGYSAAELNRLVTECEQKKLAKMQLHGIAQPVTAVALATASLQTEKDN
Outline: as §1

[4] = biological target: T4, ERG (Homo sapiens, UniProt P11308 1-479)
T4 sequence: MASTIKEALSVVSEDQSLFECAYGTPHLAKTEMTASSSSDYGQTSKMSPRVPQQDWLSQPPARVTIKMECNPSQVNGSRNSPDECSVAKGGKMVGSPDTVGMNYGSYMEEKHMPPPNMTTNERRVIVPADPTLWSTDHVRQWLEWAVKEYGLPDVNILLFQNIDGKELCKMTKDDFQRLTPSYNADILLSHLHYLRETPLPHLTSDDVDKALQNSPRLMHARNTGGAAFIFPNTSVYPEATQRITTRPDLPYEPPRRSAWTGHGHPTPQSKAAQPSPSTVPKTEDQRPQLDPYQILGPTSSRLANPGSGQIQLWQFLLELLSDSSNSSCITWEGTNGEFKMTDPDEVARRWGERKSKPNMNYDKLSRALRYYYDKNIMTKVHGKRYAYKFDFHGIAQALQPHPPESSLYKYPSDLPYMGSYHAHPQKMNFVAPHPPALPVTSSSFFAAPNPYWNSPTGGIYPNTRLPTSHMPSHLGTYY
Outline: as §1

[5] = biological target: ELF1 (Homo sapiens, UniProt P32519 1-619)
Chain of ELF1 (P32519 whole entry): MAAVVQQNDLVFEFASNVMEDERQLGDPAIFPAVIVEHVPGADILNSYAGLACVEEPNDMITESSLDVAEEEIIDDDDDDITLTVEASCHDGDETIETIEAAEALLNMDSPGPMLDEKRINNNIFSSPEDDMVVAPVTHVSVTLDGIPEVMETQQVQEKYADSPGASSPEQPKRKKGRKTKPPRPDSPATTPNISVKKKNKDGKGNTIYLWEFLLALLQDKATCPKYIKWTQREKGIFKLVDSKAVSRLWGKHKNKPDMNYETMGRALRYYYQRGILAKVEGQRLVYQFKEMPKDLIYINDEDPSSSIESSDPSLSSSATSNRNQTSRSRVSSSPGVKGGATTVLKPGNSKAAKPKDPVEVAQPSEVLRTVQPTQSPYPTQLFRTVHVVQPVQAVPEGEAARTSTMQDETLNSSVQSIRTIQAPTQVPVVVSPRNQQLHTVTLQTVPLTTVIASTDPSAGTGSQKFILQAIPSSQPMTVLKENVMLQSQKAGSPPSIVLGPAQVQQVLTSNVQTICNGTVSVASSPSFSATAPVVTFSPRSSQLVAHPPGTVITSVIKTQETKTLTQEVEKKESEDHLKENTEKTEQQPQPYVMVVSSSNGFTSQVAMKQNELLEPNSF
Outline: as §1

[6] = biological target: T5, EHF (Homo sapiens, UniProt Q9NZC4 1-300)
T5 sequence: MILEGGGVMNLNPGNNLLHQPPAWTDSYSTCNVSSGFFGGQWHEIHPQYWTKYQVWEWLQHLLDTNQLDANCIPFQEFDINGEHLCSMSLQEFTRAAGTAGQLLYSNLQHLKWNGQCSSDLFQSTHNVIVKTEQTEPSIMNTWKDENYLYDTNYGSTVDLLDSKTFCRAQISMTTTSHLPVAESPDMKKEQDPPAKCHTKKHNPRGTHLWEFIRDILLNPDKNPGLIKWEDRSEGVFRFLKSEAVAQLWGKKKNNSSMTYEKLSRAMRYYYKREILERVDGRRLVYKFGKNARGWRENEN
Outline: as §1

[7] = biological target: SPI1 (Homo sapiens, UniProt P17947 1-270)
Outline: as §1

[8] = biological target: SPIB (Homo sapiens, UniProt Q01892 1-262)
Chain of SPIB (Q01892 whole entry): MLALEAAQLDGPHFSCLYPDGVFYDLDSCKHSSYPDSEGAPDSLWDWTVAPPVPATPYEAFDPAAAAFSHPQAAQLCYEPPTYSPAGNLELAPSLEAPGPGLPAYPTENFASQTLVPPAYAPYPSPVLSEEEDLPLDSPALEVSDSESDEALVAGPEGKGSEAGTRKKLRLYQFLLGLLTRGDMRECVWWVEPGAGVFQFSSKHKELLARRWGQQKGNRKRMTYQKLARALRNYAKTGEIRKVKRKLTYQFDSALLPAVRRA
Outline: as §1

[9] = biological target: T6, ELK3 (Homo sapiens, UniProt P41970 1-407)
T6 sequence: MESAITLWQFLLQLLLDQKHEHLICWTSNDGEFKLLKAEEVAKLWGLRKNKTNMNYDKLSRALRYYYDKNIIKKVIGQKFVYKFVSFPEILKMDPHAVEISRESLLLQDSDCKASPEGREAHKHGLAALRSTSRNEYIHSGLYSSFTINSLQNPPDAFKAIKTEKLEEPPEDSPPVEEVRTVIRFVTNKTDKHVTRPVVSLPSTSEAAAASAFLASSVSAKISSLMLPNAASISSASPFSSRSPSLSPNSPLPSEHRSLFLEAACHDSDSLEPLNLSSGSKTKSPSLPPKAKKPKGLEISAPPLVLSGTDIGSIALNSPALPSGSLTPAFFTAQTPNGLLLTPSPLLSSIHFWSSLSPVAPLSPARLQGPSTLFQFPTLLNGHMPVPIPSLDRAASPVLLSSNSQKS
Outline: as §1

TCCTAT
binding signal [1]: 1.62 fold enrichment (6-mer frequency, TF over GST control) | binding signal [2]: 1.56 fold enrichment (6-mer frequency, TF over GST control) | binding signal [3]: 1.58 fold enrichment (6-mer frequency, TF over GST control) | binding signal [4]: 1.45 fold enrichment (6-mer frequency, TF over GST control) | binding signal [5]: 1.46 fold enrichment (6-mer frequency, TF over GST control) | binding signal [6]: 1.5 fold enrichment (6-mer frequency, TF over GST control) | binding signal [7]: 1.44 fold enrichment (6-mer frequency, TF over GST control) | binding signal [8]: 1.6 fold enrichment (6-mer frequency, TF over GST control) | binding signal [9]: 1.47 fold enrichment (6-mer frequency, TF over GST control)

AATCCT
binding signal [1]: 1.46 fold enrichment (6-mer frequency, TF over GST control) | binding signal [2]: 1.31 fold enrichment (6-mer frequency, TF over GST control) | binding signal [3]: 1.34 fold enrichment (6-mer frequency, TF over GST control) | binding signal [4]: 1.41 fold enrichment (6-mer frequency, TF over GST control) | binding signal [5]: 1.36 fold enrichment (6-mer frequency, TF over GST control) | binding signal [6]: 1.33 fold enrichment (6-mer frequency, TF over GST control) | binding signal [7]: 1.37 fold enrichment (6-mer frequency, TF over GST control) | binding signal [8]: 1.38 fold enrichment (6-mer frequency, TF over GST control) | binding signal [9]: 1.46 fold enrichment (6-mer frequency, TF over GST control)

AATCTG
binding signal [1]: 1.48 fold enrichment (6-mer frequency, TF over GST control) | binding signal [2]: 1.33 fold enrichment (6-mer frequency, TF over GST control) | binding signal [3]: 1.49 fold enrichment (6-mer frequency, TF over GST control) | binding signal [4]: 1.46 fold enrichment (6-mer frequency, TF over GST control) | binding signal [5]: 1.48 fold enrichment (6-mer frequency, TF over GST control) | binding signal [6]: 1.31 fold enrichment (6-mer frequency, TF over GST control) | binding signal [7]: 1.42 fold enrichment (6-mer frequency, TF over GST control) | binding signal [8]: 1.51 fold enrichment (6-mer frequency, TF over GST control) | binding signal [9]: 1.34 fold enrichment (6-mer frequency, TF over GST control)

TTGAAA
binding signal [1]: 1.22 fold enrichment (6-mer frequency, TF over GST control) | binding signal [2]: 1.25 fold enrichment (6-mer frequency, TF over GST control) | binding signal [3]: 1.11 fold enrichment (6-mer frequency, TF over GST control) | binding signal [4]: 1.09 fold enrichment (6-mer frequency, TF over GST control) | binding signal [5]: 1.23 fold enrichment (6-mer frequency, TF over GST control) | binding signal [6]: 1.23 fold enrichment (6-mer frequency, TF over GST control) | binding signal [7]: 1.18 fold enrichment (6-mer frequency, TF over GST control) | binding signal [8]: 1.1 fold enrichment (6-mer frequency, TF over GST control) | binding signal [9]: 1.09 fold enrichment (6-mer frequency, TF over GST control)

TAATCT
binding signal [1]: 1.39 fold enrichment (6-mer frequency, TF over GST control) | binding signal [2]: 1.34 fold enrichment (6-mer frequency, TF over GST control) | binding signal [3]: 1.33 fold enrichment (6-mer frequency, TF over GST control) | binding signal [4]: 1.38 fold enrichment (6-mer frequency, TF over GST control) | binding signal [5]: 1.4 fold enrichment (6-mer frequency, TF over GST control) | binding signal [6]: 1.44 fold enrichment (6-mer frequency, TF over GST control) | binding signal [7]: 1.33 fold enrichment (6-mer frequency, TF over GST control) | binding signal [8]: 1.4 fold enrichment (6-mer frequency, TF over GST control) | binding signal [9]: 1.46 fold enrichment (6-mer frequency, TF over GST control)

CTACCG
binding signal [1]: 1.44 fold enrichment (6-mer frequency, TF over GST control) | binding signal [2]: 1.71 fold enrichment (6-mer frequency, TF over GST control) | binding signal [3]: 1.58 fold enrichment (6-mer frequency, TF over GST control) | binding signal [4]: 1.5 fold enrichment (6-mer frequency, TF over GST control) | binding signal [5]: 1.64 fold enrichment (6-mer frequency, TF over GST control) | binding signal [6]: 1.55 fold enrichment (6-mer frequency, TF over GST control) | binding signal [7]: 1.52 fold enrichment (6-mer frequency, TF over GST control) | binding signal [8]: 1.73 fold enrichment (6-mer frequency, TF over GST control) | binding signal [9]: 1.57 fold enrichment (6-mer frequency, TF over GST control)
